Data on nine compounds can be found in PubChem BioAssay (Tox21).

Molecules are shown by their SMILES. Inconclusive results are not listed. Calls of active or inactive are those of the source. Unless noted, calls follow the shape of the dose curve; as a rule, active = well fitted curve in the direction sought with a large enough effect in the repeat runs; inconclusive = weak or mixed curves; inactive = no such curve, though single readings can be large; an effect the other way counts as inactive or inconclusive.

The nature of experiment [1]: qHTS assay to identify small molecule antagonists of the androgen receptor (AR) signaling pathway using the MDA cell line in the presence of 0.5 nM R1881 - cell viability counter screen (AID 1259242). Also: nearly all actives have a fitted effect of over 45% in size. Summed up:
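Concentration-response screen of compounds for toxicity in MDA-kb2 reporter cells: 16 hr at 37C with 0.5 nM R1881, endpoint live-cell protease fluorescence measured in the reporter wells.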
(In general: qHTS replaces the single test concentration by a dilution series.)

Experiment [2] can be described thus: qHTS assay to identify small molecule HDAC inhibitors (AID 1259364).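 Also: wild-type HCT-116 cells with endogenous class I/II HDAC activity; top concentration of the series differs between compounds; nearly all actives have a fitted effect of over 45% in size.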 Summed up: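 Screening used wild-type human colon HCT-116 cells incubated overnight, dosed with compounds for 2 hours, and assayed with a homogeneous luminogenic HDAC I/II reagent for 30 minutes at room temperature.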
A short description of experiment [3]: qHTS assay to identify small molecule HDAC inhibitors - cell viability counter screen (AID 1259365). Also: series mostly up to about 92 µM; nearly all actives have a fitted effect of over 50% in size. The method in brief:
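To flag cytotoxic hits, 1,500 wild-type HCT-116 cells per well, plated the day before, receive test compounds for 2hr at 37 C before CellTiter-Glo reagent and a luminescence read.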

Experiment [4] can be described thus: qHTS assay to identify small molecule agonists of the sonic hedgehog signaling (Shh) pathway - cell viability counter screen (AID 1259366). Also: nearly all actives have a fitted effect of over 50% in size. Summed up:
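Fluorescence from CellTiter-Fluor reports live cells in this counter screen. NIH/3T3-derived Gli1-Luc reporter cells receive test compounds for 24hr at 37C; reagent goes in at 23hr.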

Experiment [5] is described as follows: qHTS assay to identify small molecule antagonists of the sonic hedgehog signaling (Shh) pathway - cell viability counter screen (AID 1259367). Also: nearly all actives have a fitted effect of over 55% in size. The method in brief:
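Conditioned medium drove Shh signaling in 3T3 Gli1-Luc cells exposed to compounds at 37C and 5% CO2. Viability was determined from CellTiter-Fluor fluorescence, with reagent incubated 1 hr after 23 hr of treatment.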

Experiment [6] is described as follows: qHTS assay to identify small molecule agonists of the sonic hedgehog signaling (Shh) pathway (AID 1259368; calls by dose curve;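 also: NIH/3T3-derived 3T3Gli1-Luc cells carrying a stable Gli1-driven firefly luciferase reporter; series mostly up to about 92 µM; nearly all actives have a fitted effect of over 15% in size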). Summed up: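 Hedgehog pathway agonism scored by increased firefly luciferase luminescence in 3T3Gli1-Luc cells treated 24 hr at 37 C; detection used a 30 min room-temperature reagent incubation.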
The target of experiment [7] is Estrogen receptor beta (Homo sapiens) (UniProt Q92731). In words: qHTS assay to identify small molecule antagonists of the estrogen receptor beta (ER-beta) signaling pathway (AID 1259378; active = well fitted inhibition curve with a large enough effect in the signal ratio in the repeat runs, not every such curve was filed as active; the % refers to the signal ratio). Summed up:
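ER-beta-UAS-bla HEK293T (GripTite) cells in 2% charcoal-stripped FBS medium were preincubated 6 hr at 37C, dosed with compound, then stimulated with 1 nM E2 (final) for 16 hr; beta-lactamase reporter read by B/G FRET fluorescence after 2 hr substrate loading.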

Experiment [8] in a line: qHTS assay to identify small molecule agonists of the androgen receptor (AR) signaling pathway in the presence of an antagonist - cell viability counter screen (AID 1259379).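 Also: MDA-kb2 human breast cancer cells carrying an MMTV luciferase reporter; series mostly up to about 92 µM; nearly all actives have a fitted effect of over 25% in size.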 Summed up: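 MDA-kb2 viability measured by CellTiter-Fluor fluorescence in the same wells as the luciferase signal; nilutamide 3.0uM final; 15-point compound titration; 16 hr at 37C.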
Experiment [9] can be described thus: qHTS assay to identify small molecule agonists of the estrogen receptor beta (ER-beta) signaling pathway - cell viability counter screen (AID 1259380). Also: nearly all actives have a fitted effect of over 30% in size. Also: potency is read from the fitted curve at half-maximal effect. The method in brief: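 Measured: luminescence from CellTiter-Glo after 30 min at room temperature, added to wells already read for the LiveBLAzer FRET reporter (2 hr substrate); ER-beta-UAS-bla HEK293T cells had 16 hr compound treatment at 37C, 5% CO2.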

Experiment [10] in a line: qHTS assay to identify small molecule antagonists of the estrogen receptor beta (ER-beta) signaling pathway - cell viability counter screen (AID 1259382). Also: series mostly up to about 92 µM; nearly all actives have a fitted effect of over 55% in size. The method in brief: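 Readout: luminescence, CellTiter-Glo, same wells as bla assay. System: ER-beta-UAS-bla GripTite HEK293T, 2% charcoal-stripped FBS. Exposure: compounds plus 1nM 17-beta-estradiol, 16 hr, 37C.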
Experiment [11] in a line: qHTS assay to identify small molecule agonists or antagonists of the thyroid stimulating hormone receptor (TSHR) signaling pathway - wild type cell line counter screen (AID 1259384; calls by dose curve). Summed up: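 Wild-type HEK293 cells were plated 18 h at 37 C/5% CO2, pin-dosed with compound plus Ro20-1724 medium, held 30 min at room temperature, then given cAMP-d2 and anti-cAMP-cryptate; fluorescence was read after 1 h. Fifteen concentrations, triplicate.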

For experiment [12], the target named is Thyrotropin receptor (Homo sapiens) (UniProt P16473). As to the kind of experiment: qHTS assay to identify small molecule antagonists of the thyroid stimulating hormone receptor (TSHR) signaling pathway (AID 1259385; calls by dose curve; also: nearly all actives have a fitted effect of over 20% in size). The method in brief: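 TSHR-HEK293 cells were plated and held 18 h at 37C/5% CO2, then given compound plus Ro20-1724 and stimulated with TSH at 1.5 ng/mL final. After 30 min at room temperature, cAMP was detected with cAMP-d2/anti-cAMP-cryptate (1 h) by fluorescence.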
Thyrotropin receptor (Homo sapiens), sequence (P16473 whole entry, looked up): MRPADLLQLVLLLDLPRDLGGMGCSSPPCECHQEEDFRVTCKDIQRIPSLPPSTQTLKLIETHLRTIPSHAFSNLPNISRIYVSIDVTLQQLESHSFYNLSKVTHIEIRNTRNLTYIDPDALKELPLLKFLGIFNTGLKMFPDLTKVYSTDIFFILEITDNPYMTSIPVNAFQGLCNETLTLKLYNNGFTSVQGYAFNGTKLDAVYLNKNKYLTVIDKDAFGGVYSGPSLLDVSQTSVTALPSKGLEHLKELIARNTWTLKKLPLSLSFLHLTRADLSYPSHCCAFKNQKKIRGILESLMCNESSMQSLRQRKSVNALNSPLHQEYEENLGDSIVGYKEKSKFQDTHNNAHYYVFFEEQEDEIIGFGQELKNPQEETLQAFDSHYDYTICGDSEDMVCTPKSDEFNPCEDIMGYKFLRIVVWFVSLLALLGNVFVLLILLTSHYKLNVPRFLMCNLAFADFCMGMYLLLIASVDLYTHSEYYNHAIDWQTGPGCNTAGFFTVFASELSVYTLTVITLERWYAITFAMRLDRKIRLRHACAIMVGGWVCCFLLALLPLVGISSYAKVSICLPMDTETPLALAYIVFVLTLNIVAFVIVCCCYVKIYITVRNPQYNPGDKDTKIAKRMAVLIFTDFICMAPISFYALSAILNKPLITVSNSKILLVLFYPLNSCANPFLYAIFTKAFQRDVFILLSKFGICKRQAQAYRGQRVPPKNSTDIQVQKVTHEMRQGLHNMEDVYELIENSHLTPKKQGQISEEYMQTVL

Experiment [13] can be described thus: qHTS assay to identify small molecule agonists of the estrogen receptor alpha (ER-alpha) signaling pathway in the presence of an antagonist - cell viability counter screen (AID 1259386).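 Also: series mostly up to about 92 µM; cells exposed to compounds for 22 h at 37 °C before the viability read; nearly all actives have a fitted effect of over 30% in size.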 Summed up: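 The test measures whether compounds kill ER-alpha reporter cells (VM7Luc4E2) under antagonist co-treatment (ICI-182,780, 10.0nM). Fluorescence from CellTiter-Fluor is read after a 22hr exposure.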

Experiment [14] in a line: qHTS assay to identify small molecule antagonists of the sonic hedgehog signaling (Shh) pathway (AID 1259369; calls by dose curve; also: nearly all actives have a fitted effect of over 45% in size). Summed up:
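NIH/3T3 stable Gli1-Luc clone, 2,000 cells/well, 4hr settle; cpd + conditioned medium 24hr; Luc reagent 30min RT; luminescence.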

The target of experiment [15] is Estrogen receptor beta (Homo sapiens) (UniProt Q92731). In words: qHTS assay to identify small molecule agonists of the estrogen receptor beta (ER-beta) signaling pathway (AID 1259377; active = well fitted activation curve with a large enough effect in the signal ratio in the repeat runs, not every such curve was filed as active; the % refers to the signal ratio). The method in brief: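 Screening used GripTite ER-beta-UAS-bla cells held in 2% charcoal-stripped FBS medium. After overnight (16 hr) compound incubation at 37C, beta-lactamase activity was detected with a FRET substrate by fluorescence.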
Estrogen receptor beta (Homo sapiens), sequence (Q92731 whole entry, looked up): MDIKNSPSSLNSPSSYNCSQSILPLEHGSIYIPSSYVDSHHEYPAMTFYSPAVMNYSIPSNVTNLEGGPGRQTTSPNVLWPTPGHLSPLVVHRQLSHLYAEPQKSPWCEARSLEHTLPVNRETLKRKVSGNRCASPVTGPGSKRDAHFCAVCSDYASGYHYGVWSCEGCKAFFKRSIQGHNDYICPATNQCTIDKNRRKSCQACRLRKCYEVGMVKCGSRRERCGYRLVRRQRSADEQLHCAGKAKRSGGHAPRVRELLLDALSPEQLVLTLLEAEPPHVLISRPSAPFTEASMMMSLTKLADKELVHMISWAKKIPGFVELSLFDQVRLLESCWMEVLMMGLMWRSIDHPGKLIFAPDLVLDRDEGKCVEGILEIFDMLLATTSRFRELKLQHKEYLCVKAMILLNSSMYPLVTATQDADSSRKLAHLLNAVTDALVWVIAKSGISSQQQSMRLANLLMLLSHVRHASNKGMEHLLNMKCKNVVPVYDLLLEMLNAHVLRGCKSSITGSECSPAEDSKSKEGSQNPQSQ

Experiment [16] deals with Androgen receptor (Homo sapiens) (UniProt P10275). As to the kind of experiment: qHTS assay to identify small molecule antagonists of the androgen receptor (AR) signaling pathway using the MDA cell line in the presence of 0.5 nM R1881 (AID 1259243). Also: nearly all actives have a fitted effect of over 50% in size. Also: potency is read from the fitted curve at half-maximal effect. The method in brief:
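With R1881 held at 0.5 nM (final), compound effects on MMTV-luciferase expression in MDA-kb2 cells were scored by luminescence after a 16 hr, 37C incubation.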

Experiment [17] deals with Estrogen receptor (Homo sapiens) (UniProt P03372). In words: qHTS assay to identify small molecule antagonists of the estrogen receptor alpha (ER-alpha) signaling pathway using the BG1 cell line in the presence of 0.1 nM 17-beta-estradiol (AID 1259244). Also: nearly all actives have a fitted effect of over 50% in size. Summed up:
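Compounds were tested against 0.1 nM (final) 17beta-estradiol in VM7Luc4E2 cells, which express full-length ER-alpha and an ERE-luciferase reporter; luminescence was recorded following 22 h exposure.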

The target of experiment [18] is Androgen receptor (Homo sapiens) (UniProt P10275). In words: qHTS assay to identify small molecule agonists of the androgen receptor (AR) signaling pathway in the presence of an antagonist (AID 1259381; calls by dose curve; also: nearly all actives have a fitted effect of over 15% in size). Summed up: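 Luminescent ONE-Glo read, 30min at room temperature, follows 16hr compound exposure (15 concentrations) of MDA-kb2 cells at 37C, 0% CO2, with nilutamide added at 3.0uM final.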
Androgen receptor (Homo sapiens), sequence (P10275 whole entry, looked up): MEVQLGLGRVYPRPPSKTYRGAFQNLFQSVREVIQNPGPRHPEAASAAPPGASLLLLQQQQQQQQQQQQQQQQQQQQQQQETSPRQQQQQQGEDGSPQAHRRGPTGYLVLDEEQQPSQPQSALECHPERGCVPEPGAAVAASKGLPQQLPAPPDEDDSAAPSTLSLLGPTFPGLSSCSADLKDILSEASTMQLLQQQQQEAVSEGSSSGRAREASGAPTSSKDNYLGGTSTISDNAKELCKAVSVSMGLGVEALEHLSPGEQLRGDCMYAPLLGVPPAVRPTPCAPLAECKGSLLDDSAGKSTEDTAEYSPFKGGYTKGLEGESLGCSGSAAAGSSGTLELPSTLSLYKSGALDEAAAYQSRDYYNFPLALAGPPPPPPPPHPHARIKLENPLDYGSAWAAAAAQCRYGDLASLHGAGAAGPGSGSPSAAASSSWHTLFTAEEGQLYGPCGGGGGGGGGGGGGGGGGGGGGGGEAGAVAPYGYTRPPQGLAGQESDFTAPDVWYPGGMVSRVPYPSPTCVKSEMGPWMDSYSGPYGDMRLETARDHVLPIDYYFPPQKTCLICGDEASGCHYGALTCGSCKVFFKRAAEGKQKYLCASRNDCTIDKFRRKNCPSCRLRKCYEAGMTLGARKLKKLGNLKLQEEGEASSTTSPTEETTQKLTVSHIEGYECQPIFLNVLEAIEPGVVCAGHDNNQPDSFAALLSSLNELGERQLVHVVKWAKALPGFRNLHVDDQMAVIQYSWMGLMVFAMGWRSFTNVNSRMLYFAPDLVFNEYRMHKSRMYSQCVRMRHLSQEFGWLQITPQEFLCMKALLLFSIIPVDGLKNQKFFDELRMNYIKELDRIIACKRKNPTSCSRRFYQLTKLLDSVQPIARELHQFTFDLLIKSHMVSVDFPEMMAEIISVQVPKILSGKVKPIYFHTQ

The target of experiment [19] is Estrogen receptor (Homo sapiens) (UniProt P03372). In words: qHTS assay to identify small molecule agonists of the estrogen receptor alpha (ER-alpha) signaling pathway in the presence of an antagonist (AID 1259383; calls by dose curve; also: top concentration of the series differs between compounds; nearly all actives have a fitted effect of over 15% in size). The method in brief: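 Quantitative HTS confirmation: compounds titrated at 15 concentrations onto estrogen-deprived VM7Luc4E2 cells carrying a four-ERE luciferase construct, with ICI-182,780 present at 10.0nM final. Signal is luminescence after 22hr exposure.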
Estrogen receptor (Homo sapiens), sequence (P03372 whole entry, looked up): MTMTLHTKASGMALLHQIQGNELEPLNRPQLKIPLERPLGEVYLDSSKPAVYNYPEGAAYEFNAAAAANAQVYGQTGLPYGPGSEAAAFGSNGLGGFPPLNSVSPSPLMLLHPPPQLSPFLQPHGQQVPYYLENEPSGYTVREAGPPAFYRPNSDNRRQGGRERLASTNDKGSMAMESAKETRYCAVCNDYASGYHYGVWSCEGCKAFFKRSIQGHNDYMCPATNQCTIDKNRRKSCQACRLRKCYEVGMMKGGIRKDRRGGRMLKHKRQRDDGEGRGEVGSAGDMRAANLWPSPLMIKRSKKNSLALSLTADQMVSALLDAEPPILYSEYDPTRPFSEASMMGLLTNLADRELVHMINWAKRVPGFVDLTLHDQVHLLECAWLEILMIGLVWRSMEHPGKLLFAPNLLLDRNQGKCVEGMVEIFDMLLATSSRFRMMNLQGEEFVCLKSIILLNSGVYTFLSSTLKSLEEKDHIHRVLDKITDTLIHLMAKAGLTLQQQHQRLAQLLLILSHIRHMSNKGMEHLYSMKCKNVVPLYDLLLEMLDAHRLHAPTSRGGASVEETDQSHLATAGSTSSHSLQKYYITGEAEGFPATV

Experiment [20] in a line: qHTS assay to identify small molecule phospholipidosis (PLD) inducers (AID 1259344; active = well fitted curve in the direction sought with a large enough effect; an effect the other way counts as inactive or inconclusive). Summed up:
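After 4 h attachment on collagen I, HepG2 cells were dosed with compound alongside LipidTOX Red, kept 24 h at 37 C, fixed, and imaged for lamellar phospholipid pits.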

Take `CC(C1CC1)C(O)(Cn1cncn1)c1ccc(Cl)cc1` (stereo not given): the outcome in experiment [1], in experiment [3] and in experiment [6] was inactive. Besides, the Potency result in experiment [2], in [4], in experiment [5], in experiment [7], in [8] and in [9] was “inactive” throughout. The Potency entry in [10], in [11], in [12] and in experiment [13] was “inactive” each time.

`CCOC(=O)NC(=S)Nc1ccccc1NC(=S)NC(=O)OCC`: the outcome in experiment [1], in experiment [3], in experiment [6] and in experiment [15] was inactive. Further, the Potency entry in [4], in [5], in experiment [14], in [7], in experiment [8] and in experiment [9] was “inactive” throughout. Moreover, the Potency result in experiment [10] and in experiment [13] was “inactive” throughout.

Consider `CCCSC(=O)N(CCC)CCC`, for which the result in experiment [1], in experiment [3] and in experiment [6] was inactive. Moreover, the Potency result in experiment [2], in experiment [4], in experiment [5], in experiment [14], in experiment [8] and in [9] was “inactive” throughout. Also, the Potency result in experiment [10], in experiment [11], in experiment [12] and in experiment [13] was “inactive” in each case.

Regarding `O=C(CCN1CC1)OCC(CO)(COC(=O)CCN1CC1)COC(=O)CCN1CC1`, the result in experiment [1], in experiment [3] and in experiment [6] was inactive. The Potency result in experiment [4], in [5], in [14], in experiment [8], in experiment [9] and in experiment [10] was “inactive” in each case. Also, the Potency result in [11] and in [12] was “inactive” throughout.

For the compound `CNC(=O)Oc1ccccc1C1OCCO1`, the Potency entry in [16], in [17], in experiment [2], in experiment [4], in experiment [5] and in experiment [14] was “inactive” in each case. The Potency entry in experiment [7], in experiment [8], in [9], in [18], in experiment [10] and in experiment [19] was “inactive” throughout. Besides, the outcome in experiment [3], in experiment [6] and in [15] was inactive.

With `CSc1ccc(C(=O)C(C)(C)N2CCOCC2)cc1`, the result in experiment [1], in experiment [3], in experiment [6] and in experiment [15] was inactive. Further, the Potency entry in experiment [4], in experiment [5], in [14], in experiment [8], in experiment [9] and in experiment [10] was “inactive” in each case. The Potency result in experiment [19] and in [13] was “inactive” in each case.

As to `[As]#[In]`, the outcome in [1], in experiment [3], in [6] and in [15] was inactive. The Potency result in experiment [2], in experiment [4], in experiment [5], in experiment [7], in [8] and in [9] was “inactive” throughout. Besides, the Potency result in experiment [10], in [11], in experiment [12] and in experiment [13] was “inactive” throughout.

Consider `O=C(O)c1ccc2[nH]cc(CCCCN3CC=C(c4ccccc4)CC3)c2c1`, for which the Potency entry in experiment [16], in [17], in experiment [2], in experiment [4], in experiment [8] and in experiment [9] was “inactive” throughout. Also, the Potency result in experiment [18], in experiment [10], in [19], in experiment [11] and in experiment [12] was “inactive” each time. Besides, the compound was called inactive in experiment [20], in experiment [3] and in experiment [6].

Consider `O=[N+]([O-])c1cccc2c([N+](=O)[O-])cccc12`, for which the Potency was 61.4 µM (active) in experiment [16] and 10.9 µM (active) in experiment [9]. Moreover, the Potency result in experiment [2], in [4], in [14], in experiment [18], in experiment [11] and in [12] was “inactive” each time. Moreover, the Potency entry in experiment [13] was “inactive”. The outcome in [3] and in [6] was inactive.
